# Hit rate of the full screen: of about 40,000 compounds, about 1,400 (3.5%) were called active.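 Rule for the calls: active = any of four per-well response measures lying three or more SD from its plate-wide compound average, in either direction; inactive = the rest, inconclusive results apart.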 Many of the other results were omitted from the sample, so actives are more common in it than they were.
# Biological target: Voltage-dependent calcium channel gamma-2 subunit (Mus musculus) + Glutamate receptor 2 (Rattus norvegicus) (UniProt O88602+P19491)
# Sequence (O88602 whole entry, looked up): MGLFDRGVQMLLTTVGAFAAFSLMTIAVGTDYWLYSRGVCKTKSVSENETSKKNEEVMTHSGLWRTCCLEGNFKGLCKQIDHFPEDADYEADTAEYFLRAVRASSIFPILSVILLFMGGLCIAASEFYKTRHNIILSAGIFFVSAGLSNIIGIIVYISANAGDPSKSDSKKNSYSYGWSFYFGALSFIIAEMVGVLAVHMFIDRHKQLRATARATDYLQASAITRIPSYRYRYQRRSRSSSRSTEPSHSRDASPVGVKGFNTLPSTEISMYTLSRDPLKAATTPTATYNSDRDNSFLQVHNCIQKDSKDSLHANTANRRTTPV
# Sequence (P19491 whole entry, looked up): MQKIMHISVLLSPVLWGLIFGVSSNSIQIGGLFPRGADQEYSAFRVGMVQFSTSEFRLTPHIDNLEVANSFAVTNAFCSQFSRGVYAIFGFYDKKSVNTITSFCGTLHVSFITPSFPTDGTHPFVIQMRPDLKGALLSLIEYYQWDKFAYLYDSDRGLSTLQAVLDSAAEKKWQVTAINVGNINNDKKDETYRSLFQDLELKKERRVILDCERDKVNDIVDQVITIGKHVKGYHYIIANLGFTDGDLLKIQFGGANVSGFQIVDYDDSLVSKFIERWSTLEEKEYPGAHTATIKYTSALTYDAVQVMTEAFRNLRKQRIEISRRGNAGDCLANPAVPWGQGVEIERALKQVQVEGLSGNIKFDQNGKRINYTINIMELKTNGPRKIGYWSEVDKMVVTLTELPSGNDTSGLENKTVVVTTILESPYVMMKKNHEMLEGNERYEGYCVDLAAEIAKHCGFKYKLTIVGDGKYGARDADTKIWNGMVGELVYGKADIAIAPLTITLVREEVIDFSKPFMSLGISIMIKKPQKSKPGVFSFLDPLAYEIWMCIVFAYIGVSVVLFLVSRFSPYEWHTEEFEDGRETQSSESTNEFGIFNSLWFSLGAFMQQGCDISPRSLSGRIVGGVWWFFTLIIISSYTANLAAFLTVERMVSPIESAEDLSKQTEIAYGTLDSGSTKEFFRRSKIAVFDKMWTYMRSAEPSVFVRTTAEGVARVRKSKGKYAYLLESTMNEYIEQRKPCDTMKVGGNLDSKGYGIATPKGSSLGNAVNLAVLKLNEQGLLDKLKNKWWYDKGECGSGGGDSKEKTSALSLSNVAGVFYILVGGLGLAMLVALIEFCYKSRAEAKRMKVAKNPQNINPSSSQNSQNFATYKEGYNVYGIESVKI
# Assay: modulators of GluA2-stargazin AMPA receptor complexes, primary screen, cell-based, membrane potential dye (AID 1259245)
# Conditions: HEK293 GluA2+stargazin, membrane potential dye (FDSS), glutamate EC50, at 30 µM, hits were called plate by plate, in both directions; compound max-min signal: compound-alone response (agonism); glutamate slope, % of max: measured here: glutamate response slope, % max
SMILES,compound max-min signal,"glutamate response, % of max","glutamate slope, % of max"
CCOC(=O)c1ccc(-n2c(C)c(C)n3c4c(=O)n(CC)c(=O)n(C)c4nc23)cc1,0.126,48.1% (inactive),62.4%
CCn1nnc2c(N3CCN(CC(=O)Nc4c(C)cc(C)cc4C)CC3)ncnc21,0.0423,21.5% (inactive),39.9%
COc1ccc(S(=O)(=O)Nc2ccc3c(c2)CCCN3S(C)(=O)=O)cc1C,0.0764,41% (inactive),56.8%
CCOc1ccc(-c2cc(=O)n(CCCC(=O)Nc3cc(C)ns3)cn2)cc1,0.074,-0.752% (active),5.34%
COC(=O)c1ccc(NC(=O)Cn2c(=O)n(C(C)C)c(=O)c3nscc32)cc1,0.116,34.2% (inactive),56.9%
Cc1ccc(CN2C(=O)NC3(CCN(C(=O)c4ccccc4F)CC3)C2=O)cc1,0.0483,11.7% (inactive),23.5%
COCCn1c(=NC(=O)c2cc(C)no2)sc2cc(SC)ccc21,0.152,31.8% (inactive),54.7%
CCCC(=O)N1CCN(c2ccc(Nc3cc(C)ccn3)nn2)CC1,0.194,23.7% (active),43.2%
COc1ccc(CCS(=O)(=O)Nc2ccc3c(c2)N(C(C)=O)CC3)cc1,0.0917,25.2% (inactive),47.2%
O=C(/C=C/c1cccs1)NCC1CCN(C(=O)COc2ccccc2)CC1,0.0649,42% (inactive),61.3%
CCn1ccnc1N1CCN(C(=O)c2ccccc2Cl)CC1,0.0774,50% (inactive),67.4%
COc1ccc(-c2ccc(=O)n(CCCC(=O)Nc3ccccc3-c3ccccc3)n2)cc1,0.0404,21.1% (inactive),39%
CC(C)C(=O)Nc1ccc(SCC(=O)c2ccccc2)nn1,0.113,25.4% (inactive),42.3%
COC(=O)c1ccc(NC(=O)CSc2nc(-c3ccccc3)c(N)s2)cc1,0.12,38.3% (inactive),63%
CCCCCOc1cccc(C(=O)Nc2ccc(S(=O)(=O)Nc3nnc(CC)s3)cc2)c1,0.112,38.7% (inactive),62.1%
CCSc1ccccc1C(=O)N1CCN(c2ccc(-c3ccccn3)nn2)CC1,0.198,34.1% (active),45%
COc1ccc(C(=O)N2CCc3cc(S(=O)(=O)NC4CCCC4)ccc32)cc1,0.109,49% (inactive),67.4%
O=C(/C=C/c1ccccc1)Nc1ccc(CC(=O)N2CCCC2)cc1,0.119,31.3% (inactive),65.4%
CC(C)c1cc(=O)n(CC(=O)Nc2ccc(S(=O)(=O)Nc3nccs3)cc2)cn1,0.0931,41.9% (inactive),61.5%
O=C(CCCc1ccccc1)N1CCN(c2ccc3nnc(-c4ccco4)n3n2)CC1,0.203,48.1% (inactive),68.2%
COc1ccc(-n2nnnc2SC(C)C(=O)Nc2ccccc2Cl)cc1 (stereo not given),0.0851,29.7% (inactive),55.7%
COc1cc(NS(=O)(=O)c2ccccc2F)ccc1N1CCCCC1=O,0.0504,15.5% (inactive),35.3%
COc1cc([N+](=O)[O-])ccc1NC(=O)c1ccccc1NS(=O)(=O)c1ccccc1,0.141,22.1% (active),34.2%

SMILES,compound max-min signal,"glutamate response, % of max","glutamate slope, % of max"
Cc1nc(-c2ccccc2)sc1C(=O)NCCOc1ccc2nnc(-c3ccccc3)n2n1,0.0398,37.1% (inactive),49.7%
CCOC(=O)N1CCN(/C=C(\C#N)C(=O)Nc2ccccc2)CC1,0.158,47.6% (inactive),78%
COc1cc2cc(CNc3ccc(C)cc3)c(=O)n(CC(=O)Nc3ccccc3F)c2cc1OC,0.116,25.6% (inactive),49.4%
COc1ccc(OC)c2sc(N(CCN3CCOCC3)C(=O)c3cccc(F)c3)nc12,0.177,47.1% (inactive),60.4%
COc1cccc2sc(N(Cc3ccco3)C(=O)CSCc3ccccc3)nc12,0.0832,31.9% (inactive),54.9%
COc1ccc(S(=O)(=O)N2CCN(c3ccc4nncn4n3)CC2)cc1C,0.114,18.4% (inactive),44.4%
COc1ccc(C)cc1S(=O)(=O)Nc1cc(Cl)ccc1O,0.201,17.5% (active),33.4%
O=C(CCc1ccccc1)NCC1CCN(Cc2ccsc2)CC1,0.0535,10.8% (active),27.6%
O=C1/C(=C/c2cccnc2)SC(=S)N1c1ccc2c(c1)OCCO2,0.116,41.7% (inactive),65.3%
Cn1cc(C(=O)NCc2c(F)cccc2F)nn1,0.0862,93.4% (active),99.8%
CCS(=O)(=O)N1CCCc2ccc(NS(=O)(=O)c3cc(Cl)ccc3OC)cc21,0.119,44.4% (inactive),80.9%
O=C(CCCn1nc(-c2ccc(Cl)cc2)ccc1=O)Nc1ccc(F)c(F)c1,0.175,35.4% (inactive),51.5%
O=C(NC(C(=O)N1CCCCC1)C12CC3CC(CC(C3)C1)C2)c1ccc(F)cc1 (stereo not given),0.0524,56.1% (active),79.2%
O=C(NC1CCc2ccccc21)c1nnn(-c2ccc(F)cc2)c1-c1ccncc1 (stereo not given),0.0259,18.1% (inactive),25.4%
Cc1ccc(F)cc1NC(=O)CSc1ncc(S(=O)(=O)c2ccc(Cl)s2)c(N)n1,0.162,28.9% (inactive),52.4%
CC(=O)N1CCN(c2ccnc3c2c(=O)n(CC(=O)NCc2ccco2)c(=O)n3C)CC1,0.103,49.5% (inactive),74.3%
CC(C)c1ccccc1NC(=O)Cc1csc(NC(=O)c2ccc(=O)[nH]c2)n1,0.062,20.3% (inactive),41.8%
O=C(NCCn1ncc2c(N3CCN(c4ccccc4)CC3)ncnc21)c1cccs1,0.0478,45.6% (inactive),68.2%
CC(C)c1ccc(NC(=O)C(=O)NCCN2CCN(c3ccc(Cl)cc3)CC2)cc1,0.121,29.8% (inactive),55.1%
COc1ccc(CCNC(=O)Nc2c[nH]c3ccccc23)cc1,0.127,40.6% (inactive),64.1%
CC(C)Sc1ccc(C(=O)Nc2nc(-c3ccccn3)cs2)cc1,0.135,-1.73% (active),2.45%
CCCOC(=O)CC1C(=O)NCCN1C(=S)NC(=O)c1cccc(Cl)c1 (stereo not given),0.102,20% (inactive),39.3%
